What all share (assay): NCI-60 one-dose screen, 48 h (100 = growth as untreated, 0 = no growth, -100 = all killed)
Holding throughout (settings): 10 µM unless noted

Test [1] concerns SR leukemia.
Test [2] relates to RPMI-8226 leukemia.
Test [3] relates to OVCAR-8 ovarian.
Test [4] concerns OVCAR-5 ovarian.
Test [5] deals with OVCAR-4 ovarian.
For test [6], the system named is SK-OV-3 ovarian.
The test system of test [7] is IGROV1 ovarian.
The test system of test [8] is OVCAR-3 ovarian.
Test [9] relates to HS 578T breast.
Test [10] concerns NCI/ADR-RES ovarian.
Test [11] concerns T-47D breast.
Test [12] has as its system BT-549 breast.
In test [13] the test system is MDA-MB-435 melanoma.
For test [14], the system named is SW-620 colon.
Test [15] concerns MCF7 breast.
Test [16] concerns HCT-116 colon.
The subject of test [17] is HCC-2998 colon.
In test [18] the test system is KM12 colon.

Compounds without any hit were thinned out: in the full panel of roughly 83,000, 20% have a hit.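 Single-concentration screen, 48 h exposure, 96-well plates. Endpoint: percent growth. Below 10 = active.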 A number with no mark means an inactive call. Activity calls are given as the source filed them.

`CCO/C=N/C1=C(C#N)C(c2ccc(OC)cc2)c2sc3c(C)cccc3c2O1` (configuration not stated): the growth in test [1] is 17.9%; in [2] it was 0.107% (active); in test [3], 29.3%; in test [4], 34.4%; in [5], 85.3%; in test [6], 50.3%. The growth in [7] is 27.1%; in test [8], 7.72% (active); in test [9] it was 16.6%; in [10], 10.9%; in [11], 34.5%; in [12], 35.2%. In addition, the growth in test [13] is -21.5% (active); in test [14], 33.5%; in [15], 23.5%; in [16] it was 12%; in [17] it was 21.1%; in test [18] it was 19%.
Regarding `COc1cccc(N2CCN(c3ncnc4c3[nH]c3ccc(F)cc34)C[C@H]2C)c1`, the growth is 46.4% in test [1]; 19.2% in [2]; 22% in test [3]; 91.4% in test [4]; 28% in test [5]; 68% in [6]. Further, the growth in test [7] is 59.5%; in test [8] it was 69.4%; in [9] it was 72.9%; in test [10], 17%; in test [11] it was 14.6%; in test [12] it was -3.9% (active). In addition, the growth in [13] was 19.4%; in test [14], 95.9%; in test [15], 37.2%; in [16] it was 41.9%; in test [17], 96.8%; in test [18] it was 54.5%.
On to `N#Cc1cn(Cc2ccc(Cl)cc2Cl)c(C(=O)c2ccc(Br)cc2)c1N`, for which the growth was 99.5% in test [1]; 111% in [2]; 84.5% in [3]; 92% in test [4]; 100% in test [5]; 90.4% in [6]. Besides, the growth in [7] was 97.3%; in test [8] it was 105%; in [9], 90%; in [10] it was 88.8%; in test [11] it was 87.8%; in [12] it was 108%. Further, the growth was 95.6% in test [13]; 98.8% in test [14]; 87.2% in test [15]; 101% in test [16]; 108% in [17]; 99.3% in [18].
For `COc1cccc(O)c1/C=C(/C)c1ccc2c(OC)cccc2[o+]1`, the growth in test [1] is 87.6%; in [2], 109%; in test [3], 103%; in test [4] it was 106%; in test [5] it was 103%; in test [6], 106%. In addition, the growth in test [7] was 97%; in [8] it was 116%; in test [9] it was 110%; in test [10] it was 100%; in test [11], 106%; in test [12], 95.7%. The growth was 86.7% in [13]; 96.7% in test [14]; 93.8% in test [15]; 101% in test [16]; 110% in [17]; 101% in test [18].
For the molecule `COc1ccccc1-n1cc(C#N)c(N)c1C(=O)c1ccc(C)cc1`, the growth is 49.4% in test [1]; 99.7% in test [2]; 95% in test [3]; 103% in [4]; 103% in test [5]; 93.5% in [6]. The growth is 84.6% in test [7]; 94.6% in test [8]; 85.6% in test [9]; 60.2% in [10]; 82.1% in [11]; 83.9% in [12]. The growth is 5.3% (active) in test [13]; 52.4% in test [14]; 51.3% in test [15]; 76.8% in test [16]; 80.9% in test [17]; 59.6% in test [18].
For the molecule `O=S(=O)(NCCCNc1nccc(-c2[nH]c(-c3ccccc3)nc2-c2ccc(Cl)c(O)c2)n1)c1cccc(F)c1`, the growth in test [1] was 39.4%; in test [2], 41.1%; in test [3], 50.1%; in test [4] it was 85.4%; in [5], 71.8%; in test [6], 105%. Also, the growth in [7] was 57.9%; in test [8], 60.3%; in test [9] it was 96.2%; in test [10], 73.2%; in test [11], 49.9%; in [12] it was 59.7%. Besides, the growth in [13] was 21.5%; in test [14] it was 92.5%; in test [15], 55.3%; in test [16] it was 35.4%; in test [17], 101%; in test [18], 60.5%.
For `Cc1ccc(S(=O)(=O)N(CC[C@@H]2C[C@H]2c2cc3ccccc3o2)S(=O)(=O)c2ccc(C)cc2)cc1`, the growth was 128% in test [1]; 101% in test [2]; 96.8% in test [3]; 98% in [4]; 76.8% in [5]; 101% in [6]. In addition, the growth in [7] is 101%; in test [8], 108%; in test [9] it was 98.6%; in test [10], 94%; in [11] it was 78.3%; in test [12], 98%. Further, the growth is 104% in test [13]; 95.2% in test [14]; 79.6% in [15]; 92.5% in [16]; 100% in test [17]; 103% in [18].
As to `Cc1cccc2c3c(sc12)C(c1ccc(Cl)cc1)c1c(nc(CC(=O)Nc2ccccc2)[nH]c1=O)O3` (configuration not stated), the growth in test [1] was 58.1%; in [2], 73.9%; in test [3], 85.6%; in [4], 81.6%; in test [5], 90.3%; in [6], 73.3%. The growth is 21% in [7]; 30.5% in [8]; 60.1% in test [9]; 26.7% in [10]; 47.9% in [11]; 77.1% in [12]. Further, the growth was 9.37% (active) in test [13]; 40.9% in test [14]; 38.1% in [15]; 37.7% in [16]; 85.7% in test [17]; 37.7% in test [18].
Turning to `Cc1ccc(NC(=O)c2ccc(CN3CCOCC3)c(C(F)(F)F)c2)cc1Oc1ccc(-c2[nH]nc3ncnc(N)c23)cc1`, the growth was 55.5% in test [1]; 44.6% in test [2]; 70.9% in test [3]; 72% in test [4]; 72.7% in test [5]; 71.6% in test [6]. The growth in test [7] was 74.2%; in test [8] it was 93.2%; in test [9], 62.8%; in [10], 87.9%; in test [11], 11%; in [12], 66.8%. The growth in test [13] was 47.7%; in test [14], 110%; in test [15] it was 55.8%; in test [16] it was 55.4%; in [17] it was 75.2%; in test [18], 25.4%.

The values are drawn from PubChem BioAssay (NCI).
